Records with an inconclusive call do not appear. Activity calls are given as the source filed them. Calls come from the whole dose curve; as a rule, active = well fitted inhibition curve with a large enough effect; inconclusive = small, poorly fitted or top-dose-only effect; inactive = flat fitted curve, though single readings scatter.
How the values were obtained:
Assay in all cases: qHTS profiling for inhibitors of Plasmodium falciparum proliferation (AID 504749); note: nearly all actives have a fitted effect of over 60% in size
Conditions in all cases: P. falciparum in erythrocytes, SYBR Green DNA, 72 h; series mostly up to 28.7 µM
AS120 = system: AS120
Procedure, shortened: (§1)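 Fluorescence of SYBR Green-bound parasite DNA, read at 485/535 nm, served as the growth measure. Infected erythrocytes were cultured with compound 72 h; artemisinin (0.29 uM) and DMSO wells defined the normalization range.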

ATS189 = system: ATS189
Procedure, shortened: as §1

CP211 = system: CP211
Procedure, shortened: as §1

CP215 = system: CP215
Procedure, shortened: as §1

CP262 = system: CP262
Procedure, shortened: as §1

CP266 = system: CP266
Procedure, shortened: as §1

CP268 = system: CP268
Procedure, shortened: as §1

CP269 = system: CP269
Procedure, shortened: as §1

CP297 = system: CP297
Procedure, shortened: as §1

CP305 = system: CP305
Procedure, shortened: as §1

CP315 = system: CP315
Procedure, shortened: as §1

CP325 = system: CP325
Procedure, shortened: as §1

CP329 = system: CP329
Procedure, shortened: as §1

CP335 = system: CP335
Procedure, shortened: as §1

DIV14 = system: DIV14
Procedure, shortened: as §1

DIV17 = system: DIV17
Procedure, shortened: as §1

DIV30 = system: DIV30
Procedure, shortened: as §1

GB4 = system: GB4
Procedure, shortened: as §1

PC26 = system: PC26
Procedure, shortened: as §1

TAB113 = system: TAB113
Procedure, shortened: as §1

Measured: Potency

CC(=O)OC1CC2CCC1(C)C2(C)C (stereo not given)
inactive: all assays above
